According to PubChem BioAssay (NCI):
The panel holds about 83,000 compounds, 20% with a hit somewhere; the sample as a whole holds those more often.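 Interpretation: 100, growth as untreated; towards 0, rising growth inhibition; 0, no net growth; 0 to -100, cell death. Compounds scoring below 10 were considered active.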 Unmarked numbers belong to inactive results. Calls of active or inactive are those of the source.

Assays:
Assay in all cases: NCI-60 one-dose screen, 48 h (100 = growth as untreated, 0 = no growth, -100 = all killed)
Details in all cases: 10 µM unless noted
HCT-15 colon = system: HCT-15 colon
HT29 colon = system: HT29 colon
SNB-75 CNS = system: SNB-75 CNS
SNB-19 CNS = system: SNB-19 CNS
U251 CNS = system: U251 CNS
PC-3 prostate = system: PC-3 prostate
SK-MEL-5 melanoma = system: SK-MEL-5 melanoma
UACC-62 melanoma = system: UACC-62 melanoma
LOX IMVI melanoma = system: LOX IMVI melanoma
SK-MEL-28 melanoma = system: SK-MEL-28 melanoma
SK-MEL-2 melanoma = system: SK-MEL-2 melanoma
EKVX NSCLC = system: EKVX NSCLC
SN12C renal = system: SN12C renal
UO-31 renal = system: UO-31 renal
TK-10 renal = system: TK-10 renal
ACHN renal = system: ACHN renal
CAKI-1 renal = system: CAKI-1 renal
A498 renal = system: A498 renal
CCRF-CEM leukemia = system: CCRF-CEM leukemia
MOLT-4 leukemia = system: MOLT-4 leukemia

Row | SMILES | growth (HCT-15 colon) | growth (HT29 colon) | growth (SNB-75 CNS) | growth (SNB-19 CNS) | growth (U251 CNS) | growth (PC-3 prostate) | growth (SK-MEL-5 melanoma) | growth (UACC-62 melanoma) | growth (LOX IMVI melanoma) | growth (SK-MEL-28 melanoma) | growth (SK-MEL-2 melanoma) | growth (EKVX NSCLC) | growth (SN12C renal) | growth (UO-31 renal) | growth (TK-10 renal) | growth (ACHN renal) | growth (CAKI-1 renal) | growth (A498 renal) | growth (CCRF-CEM leukemia) | growth (MOLT-4 leukemia)
1 | CCn1cc(-c2cc(-c3ccc(Cl)cc3)nc(N)n2)c(-c2ccc(Br)cc2)n1 | 64.9% | 55.8% | 82.4% | 88.7% | 87% | 47% | 90.8% | 60.7% | 88.5% | 61.3% | 62.7% | 78.1% | 84.5% | 67.7% | 80.2% | 46.9% | 51.8% | 92% | 82.9% | 83.4%
2 | Cn1ncc2c(Nc3ccc(O)cc3)nc(Cl)nc21 | 97% | 102% | 95% | 106% | 99.3% | 119% | 100% | 82.6% | 95.7% | 114% | 106% | 87.8% | 96.8% | 84% | 102% | 88% | 92.9% | 111% | 92.1% | 94.2%
3 | Cc1ccc(NC(=S)/N=c2/n(-c3ccccc3)nc3n2CCN3C2=NCCN2)cc1 | 107% | 99.1% | 80.6% | 119% | 108% | 85.6% | 101% | 99.2% | 108% | 108% | 109% | 113% | 100% | 92.4% | 97.5% | 106% | 86% | 81.2% | 102% | 98.8%
4 | CN(C)c1ccc(-c2ccc(-c3ccc(C(=N)N)cc3)s2)cc1 | -74.6% (active) | -65.6% (active) | 97.6% | -70.2% (active) | -86.8% (active) | -91.6% (active) | 74.3% | 37.1% | 12.7% | 94.1% | 107% | 85.9% | -50.1% (active) | 80.8% | -87.9% (active) | -38.8% (active) | 96.6% | 0.528% (active) | -22.5% (active) | 2.73% (active)
5 | O=C(CCN1CCCCC1)c1ccc2ccccc2c1 | 103% | 99.7% | 93.6% | 103% | 93.3% | 97.6% | 97% | 97.2% | 93.3% | 112% | 102% | 112% | 96.7% | 77.1% | 94.5% | 116% | 98.1% | 93.5% | 92.3% | 108%
6 | CCOC(=O)c1cc(C(=O)c2ccc(OC)c(OC)c2)n2ccc(-c3ccccn3)cc12 | 83% | 76.4% | 24.1% | 67.8% | 21.7% | 87% | 37.1% | 83.5% | 84.7% | 71% | 70.9% | 92.2% | 60.6% | 76.3% | 55.4% | 30% | 78.7% | 42.1% | 111% | 124%
7 | CC1=CC[C@@H]2C(C)(C)C(=O)CC[C@@]2(C)[C@@H]1COc1ccc2ccc(=O)oc2c1 | 78.6% | 78.5% | 76.6% | 81% | 87.5% | 58.4% | 26.1% | 41.9% | 87.9% | 87.7% | 77% | 71.4% | 76.1% | 39% | 82% | 74.2% | 47.3% | 75.3% | 61.9% | 39.1%
8 | Clc1ccc(N2CCN(CCCN3CCN(c4cccc(Cl)c4)CC3)CC2)cc1 | 40.2% | 34.7% | 52.3% | 63.3% | 55.2% | 45.3% | 1.8% (active) | 58.9% | 48.4% | 84.6% | 96.7% | 41.9% | 64.2% | 36.6% | 41.4% | 71.6% | 42.7% | 60.4% | 58.9% | 43.7%
9 | Fc1ccc(NC(=S)c2ccccc2)cc1 | 102% | 109% | 99.7% | 100% | 98.5% | 100% | 101% | 88.9% | 112% | 102% | 98.3% | 97.5% | 103% | 88.9% | 94.5% | 102% | 89.8% | 72.8% | 94.6% | 99.9%
10 | O=C(O)CC1CCCCC1c1ccccc1 (stereo not given) | 97.8% | 101% | 106% | 106% | 105% | 90% | 105% | 102% | 103% | 119% | 97.7% | 115% | 105% | 75.2% | 100% | 102% | 103% | 122% | 101% | 109%
11 | O=C(NNc1ccc(-c2ccccc2)nn1)c1ccc(F)cc1 | 89% | 96.1% | 79.9% | 86.5% | 95.2% | 105% | 95.3% | 95.3% | 98.9% | 110% | 108% | 78.4% | 95.1% | 80.8% | 82.9% | 90.9% | 61.8% | 67.6% | 108% | 96.2%
12 | C#C[C@]1(O)CC[C@H]2[C@@H]3CC=C4c5nc(Nc6ccccn6)sc5CC[C@]4(C)[C@H]3CC[C@@]21C | 1.7% (active) | 16.9% | -42.4% (active) | 11% | -26.2% (active) | -28.6% (active) | -82.2% (active) | -28.4% (active) | -68% (active) | -68.2% (active) | -29.6% (active) | 2.77% (active) | 32.1% | -24.4% (active) | 12.3% | 21.6% | -37.6% (active) | -49% (active) | 0.227% (active) | -11.8% (active)
13 | COc1ccccc1S(=O)Nc1ccccc1 (stereo not given) | 102% | 91.4% | 87.4% | 99.5% | 91% | 87.2% | 96.8% | 94.1% | 99.4% | 114% | 82.5% | 106% | 94.4% | 85.9% | 101% | 107% | 98.2% | 82.9% | 93.6% | 103%
14 | CC(=O)OC[C@]12CC[C@@H](C(=O)CBr)[C@@H]1[C@H]1CC[C@@H]3[C@@]4(C)CCCNC(C)(C)[C@@H]4CC[C@@]3(C)[C@]1(C)CC2 | -74.7% [100 µM] (active) | -81.9% [100 µM] (active) | -98.3% [100 µM] (active) | -93.4% [100 µM] (active) | -88.6% [100 µM] (active) | -76.6% [100 µM] (active) | -91.7% [100 µM] (active) | -90.9% [100 µM] (active) | -91.6% [100 µM] (active) | -86.7% [100 µM] (active) | -80.8% [100 µM] (active) | -81% [100 µM] (active) | -37.8% [100 µM] (active) | -99.3% [100 µM] (active) | -92.4% [100 µM] (active) | -90.1% [100 µM] (active) | -96.1% [100 µM] (active) | -84.5% [100 µM] (active) | -32.5% [100 µM] (active) | -23.2% [100 µM] (active)
